Assay results: PubChem BioAssay AID1159580 (chemical genetic matrix, 2015)
“And” between values parts separate entries of the source, which are not always exact repeats. Equal entries are not always repeated. Screen size: about 5,500 compounds; about 2,000 (36%) were called active. Inconclusive results (about 18%) are left out. Rule as the data show it: active = normalized growth mostly below about 0.91 (no sharp cut-off); inconclusive = no clear call, values can overlap the other calls; inactive = mostly above about 0.92. This is one part of the list.

Test: chemical genetic growth profiling, strain panel (AID 1159580);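 also: tested at 20 µM; growth read once vehicle control cultures reached saturation at 30 °C; 1 = growth at the plate median or of vehicle wells; lower values mean less growth of the strain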
Conditions: growth OD

Measured: normalized growth

NC(Cc1ccc(Cl)cc1)C(=O)O (centres undefined)
inactive: S. cerevisiae deletion strains, locus YJR075W, strain HOC1, hits give low values 0.999 and 1.06 | S. cerevisiae deletion strains, locus YKL009W, strain mrt4, hits give low values 1.03 | S. cerevisiae deletion strains, locus YKL068W, hits give low values 0.994 | S. cerevisiae deletion strains, locus YKL085W, strain MDH1 (second series), hits give low values 0.994 | S. cerevisiae deletion strains, locus YKL085W, strain MDH1, hits give low values 0.994 | S. cerevisiae deletion strains, locus YKL160W, strain elf1, hits give low values 0.996 | S. cerevisiae deletion strains, locus YKL190W, strain CNB1, hits give low values 0.991 | S. cerevisiae deletion strains, locus YKR001C, strain vps1, hits give low values 1.02 | S. cerevisiae deletion strains, locus YKR026C, strain gcn3, hits give low values 1 | S. cerevisiae deletion strains, locus YKR091W, strain srl3, hits give low values 0.993 | S. cerevisiae deletion strains, locus YLL001W, strain dnm1, hits give low values 0.984 | S. cerevisiae deletion strains, locus YLL026W, hits give low values 0.999 | S. cerevisiae deletion strains, locus YLL041C, strain sdh2, hits give low values 1 | S. cerevisiae deletion strains, locus YLR027C, strain aat2, hits give low values 0.999 | S. cerevisiae deletion strains, locus YLR039C, strain RIC1, hits give low values 0.994 | S. cerevisiae deletion strains, locus YLR058C, strain SHM2, hits give low values 0.981 | S. cerevisiae deletion strains, locus YLR102C, strain apc9, hits give low values 0.998 | S. cerevisiae deletion strains, locus YLR113W, strain HOG1, hits give low values 0.971 | S. cerevisiae deletion strains, locus YLR221C, strain rsa3, hits give low values 0.996 | S. cerevisiae deletion strains, locus YLR258W, strain gsy2, hits give low values 0.988 | S. cerevisiae deletion strains, locus YLR262C, strain YPT6 (second series), hits give low values 1.02 | S. cerevisiae deletion strains, locus YLR262C, strain YPT6, hits give low values 0.955 | S. cerevisiae deletion strains, locus YLR268W, strain sec22, hits give low values 1 | S. cerevisiae deletion strains, locus YLR320W, strain mms22, hits give low values 0.996 | S. cerevisiae deletion strains, locus YLR330W, strain CHS5, hits give low values 0.992 | S. cerevisiae deletion strains, locus YLR342W, strain FKS1 (second series), hits give low values 1.02 | S. cerevisiae deletion strains, locus YLR342W, strain FKS1, hits give low values 0.999 | S. cerevisiae deletion strains, locus YLR357W, strain rsc2, hits give low values 0.977 | S. cerevisiae deletion strains, locus YLR370C, strain arc18, hits give low values 1 | S. cerevisiae deletion strains, locus YLR371W, strain rom2, hits give low values 0.993 | S. cerevisiae deletion strains, locus YLR384C, strain iki3, hits give low values 0.986 | S. cerevisiae deletion strains, locus YLR418C, strain cdc73, hits give low values 1.04 | S. cerevisiae deletion strains, locus YML016C, strain PPZ1, hits give low values 0.986 | S. cerevisiae deletion strains, locus YML032C, strain rad52, hits give low values 0.983 | S. cerevisiae deletion strains, locus YML120C, strain ndi1, hits give low values 0.993 | S. cerevisiae deletion strains, locus YML124C, strain tub3, hits give low values 0.998 | S. cerevisiae deletion strains, locus YMR058W, strain fet3, hits give low values 1.02 | S. cerevisiae deletion strains, locus YMR078C, strain ctf18, hits give low values 0.992 | S. cerevisiae deletion strains, locus YMR125W, strain sto1, hits give low values 0.993 | S. cerevisiae deletion strains, locus YMR129W, hits give low values 0.995 | S. cerevisiae deletion strains, locus YMR205C, strain PFK2, hits give low values 0.991 | S. cerevisiae deletion strains, locus YMR223W, strain ubp8, hits give low values 1.01 | S. cerevisiae deletion strains, locus YMR231W, strain pep5, hits give low values 0.993 | S. cerevisiae deletion strains, locus YMR263W, strain SAP30, hits give low values 0.991 and 0.983 | S. cerevisiae deletion strains, locus YMR307W, strain GAS1, hits give low values 1.06 | S. cerevisiae deletion strains, locus YNL067W, strain RPL9B, hits give low values 0.986 | S. cerevisiae deletion strains, locus YNL071W, strain lat1, hits give low values 1 | S. cerevisiae deletion strains, locus YNL128W, strain TEP1, hits give low values 0.976 | S. cerevisiae deletion strains, locus YNL153C, strain GIM3, hits give low values 0.983 and 1.07 | S. cerevisiae deletion strains, locus YNL175C, strain NOP13, hits give low values 0.986 | S. cerevisiae deletion strains, locus YNL183C, strain NPR1, hits give low values 0.891 | S. cerevisiae deletion strains, locus YNL209W, strain ssb2, hits give low values 1 | S. cerevisiae deletion strains, locus YNL224C, strain SQS1, hits give low values 1.01 | S. cerevisiae deletion strains, locus YNL233W, strain BNI4, hits give low values 0.991 | S. cerevisiae deletion strains, locus YNL248C, strain rpa49, hits give low values 1.01 | S. cerevisiae deletion strains, locus YNL250W, strain rad50, hits give low values 0.988 | S. cerevisiae deletion strains, locus YNL271C, strain bni1, hits give low values 1 | S. cerevisiae deletion strains, locus YNL298W, strain CLA4, hits give low values 0.985 | S. cerevisiae deletion strains, locus YNL307C, strain MCK1, hits give low values 1.01 | S. cerevisiae deletion strains, locus YNL322C, strain KRE1 (second series), hits give low values 0.983 | S. cerevisiae deletion strains, locus YNL322C, strain KRE1, hits give low values 0.989 | S. cerevisiae deletion strains, locus YNR049C, strain mso1, hits give low values 1 | S. cerevisiae deletion strains, locus YNR052C, strain pop2, hits give low values 0.986 | S. cerevisiae deletion strains, locus YOL006C, strain TOP1, hits give low values 0.991 | S. cerevisiae deletion strains, locus YOL012C, strain htz1 1.95 | S. cerevisiae deletion strains, locus YOL147C, strain pex11, hits give low values 1.01 | S. cerevisiae deletion strains, locus YOR001W, strain rrp6, hits give low values 1 | S. cerevisiae deletion strains, locus YOR061W, strain CKA2, hits give low values 0.97 | S. cerevisiae deletion strains, locus YOR069W, strain VPS5, hits give low values 0.997 | S. cerevisiae deletion strains, locus YOR070C, strain gyp1, hits give low values 0.988 | S. cerevisiae deletion strains, locus YOR080W, strain dia2, hits give low values 0.992 | S. cerevisiae deletion strains, locus YOR083W, strain WHI5, hits give low values 1.02 | S. cerevisiae deletion strains, locus YOR106W, strain vam3, hits give low values 0.987 | S. cerevisiae deletion strains, locus YOR136W, strain idh2, hits give low values 0.995 | S. cerevisiae deletion strains, locus YOR144C, strain elg1, hits give low values 1 | S. cerevisiae deletion strains, locus YOR184W, strain ser1, hits give low values 1 | S. cerevisiae deletion strains, locus YOR231W, strain MKK1, hits give low values 0.991 | S. cerevisiae deletion strains, locus YOR265W, strain rbl2, hits give low values 0.986 | S. cerevisiae deletion strains, locus YOR270C, strain vph1, hits give low values 1.02 | S. cerevisiae deletion strains, locus YOR290C, strain snf2, hits give low values 0.965 | S. cerevisiae deletion strains, locus YOR316C, strain cot1, hits give low values 0.993 | S. cerevisiae deletion strains, locus YPL051W, strain arl3, hits give low values 0.992 | S. cerevisiae deletion strains, locus YPL055C, strain LGE1, hits give low values 0.976 | S. cerevisiae deletion strains, locus YPL078C, strain atp4, hits give low values 1 | S. cerevisiae deletion strains, locus YPL106C, strain sse1, hits give low values 0.97 | S. cerevisiae deletion strains, locus YPL240C, strain hsp82, hits give low values 1 | S. cerevisiae deletion strains, locus YPL241C, strain CIN2, hits give low values 0.995 and 1.01 | S. cerevisiae deletion strains, locus YPL256C, strain CLN2, hits give low values 0.969 | S. cerevisiae deletion strains, locus YPR119W, strain clb2, hits give low values 0.993 | S. cerevisiae deletion strains, locus YPR141C, strain kar3, hits give low values 0.992 | S. cerevisiae deletion strains, locus YPR163C, strain tif3, hits give low values 1 | S. cerevisiae deletion strains, locus YPR167C, strain met16, hits give low values 0.996 | S. cerevisiae deletion strains, strain wtn01, hits give low values 0.99 | S. cerevisiae strains, strain wild type, hits give low values 0.998
